About 2,000 (36%) of roughly 5,500 compounds were called active. Roughly 18% stayed inconclusive and do not appear here. No stated cut-off is given here; in the data, active means normalized growth mostly below about 0.91 (no sharp cut-off); inconclusive means no clear call, values can overlap the other calls; inactive means mostly above about 0.92. The list shows a part of the results.
Experiment: chemical genetic growth profiling, strain panel (AID 1159580);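 further: tested at 20 µM; growth read once vehicle control cultures reached saturation at 30 °C; 1 = growth at the plate median or of vehicle wells; lower values mean less growth of the strain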
Details: S. cerevisiae deletion strains, growth OD

## COc1ccc2c(c1)CCC1C2CC[C@@]2(C)C1CC[C@@H]2NCCCCCCN1C(=O)C=CC1=O (stereo partly drawn)
Locus YAL013W, strain DEP1, active compounds read low
  normalized growth: 0.989 (inactive)
Locus YAL040C, strain CLN3, active compounds read low
  normalized growth: 0.444 (active)
Locus YCL061C, strain MRC1 (second series), active compounds read low
  normalized growth: 0.998 (inactive)
Locus YDR150W, strain NUM1, active compounds read low
  normalized growth: 0.976 (inactive)
Locus YDR363W, strain ESC2, active compounds read low
  normalized growth: 0.988 (inactive)
Locus YER002W, strain NOP16, active compounds read low
  normalized growth: 0.843 (active)
Locus YJR075W, strain HOC1, active compounds read low
  normalized growth: 0.997 (inactive)
Locus YMR307W, strain GAS1, active compounds read low
  normalized growth: 0.93 (inactive)
Locus YNL197C, strain WHI3, active compounds read low
  normalized growth: 1.07 (inactive)
Locus YNL224C, strain SQS1, active compounds read low
  normalized growth: 0.256 (active)
Locus YNL322C, strain KRE1, active compounds read low
  normalized growth: 0.984 (inactive)
Locus YOR083W, strain WHI5 (second series), active compounds read low
  normalized growth: 1.02 (inactive)
Locus YPL241C, strain CIN2, active compounds read low
  normalized growth: 0.993 (inactive)
